Screening data from PubChem BioAssay.
TMEM16A inh: blocks the mouse calcium-activated chloride channel TMEM16A; Q8BHY3; HEK293 TMEM16A/YFP iodide influx fluorescence, ionomycin; AID 588511; 310,000 compounds, 1.2% hits; normalized B-score (activity score, 25-100; higher = stronger inhibition) at 10 µM;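 active means ratio plate-corrected score three or more library SD toward inhibition, starting fluorescence score within five deviations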;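 further: score derived from kinetic fluorescence span divided by baseline fluorescence per well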
Target sequence (Q8BHY3 whole entry, looked up): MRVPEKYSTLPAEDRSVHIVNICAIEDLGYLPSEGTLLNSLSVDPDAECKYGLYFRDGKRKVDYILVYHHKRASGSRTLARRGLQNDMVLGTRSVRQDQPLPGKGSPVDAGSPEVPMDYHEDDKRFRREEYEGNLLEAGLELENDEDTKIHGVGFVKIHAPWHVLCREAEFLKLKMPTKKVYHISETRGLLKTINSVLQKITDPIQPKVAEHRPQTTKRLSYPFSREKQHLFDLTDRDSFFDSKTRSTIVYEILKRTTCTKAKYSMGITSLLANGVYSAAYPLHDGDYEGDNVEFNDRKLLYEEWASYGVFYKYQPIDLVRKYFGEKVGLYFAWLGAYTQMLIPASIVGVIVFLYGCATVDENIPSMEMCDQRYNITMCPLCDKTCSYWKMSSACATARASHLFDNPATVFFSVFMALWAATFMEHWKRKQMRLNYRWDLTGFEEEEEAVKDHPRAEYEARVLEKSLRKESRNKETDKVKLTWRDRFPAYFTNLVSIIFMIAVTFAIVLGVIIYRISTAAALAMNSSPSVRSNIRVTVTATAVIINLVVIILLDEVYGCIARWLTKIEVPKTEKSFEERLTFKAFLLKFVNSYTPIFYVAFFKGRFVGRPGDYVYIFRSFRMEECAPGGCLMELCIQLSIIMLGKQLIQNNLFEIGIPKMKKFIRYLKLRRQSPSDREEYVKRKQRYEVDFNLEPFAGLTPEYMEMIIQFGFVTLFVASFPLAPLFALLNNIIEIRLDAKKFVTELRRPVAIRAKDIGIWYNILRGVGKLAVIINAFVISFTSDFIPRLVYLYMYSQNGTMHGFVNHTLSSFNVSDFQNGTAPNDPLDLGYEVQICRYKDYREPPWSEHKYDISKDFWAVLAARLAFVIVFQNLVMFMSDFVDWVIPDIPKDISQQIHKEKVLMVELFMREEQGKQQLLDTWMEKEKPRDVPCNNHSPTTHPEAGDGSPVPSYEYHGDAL
CRFBP-R2 block: blocks CRF-induced signaling of the CRF-BP/CRF-R2 complex. 350,000 compounds, 0.59% hits. inhibition, % at 11.8 µM. HEK293 CRF-R2/CRF-BP, CRF-induced calcium fluorescence;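 active means inhibition of the ligand-induced calcium signal above about 50% at the single tested concentration, limit read from the data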
MPTP inh: inhibitors of mitochondrial permeability transition pore | isolated mouse mitochondria, Ca2+ swelling absorbance, 30 min | inhibition, % at 10 µM | 360,000 compounds, 1.4% hits | AID 602449;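 active means inhibition of 50% or more, scaled per plate between neutral and stimulator controls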;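 further: 0% = DMSO wells given calcium and 100% = 1 mM EGTA wells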
ANO1 activ: mouse TMEM16A channel activation, primary screen | B-score at 10 µM | 340,000 compounds, 0.3% hits | HEK293 TMEM16A/YFP-H148Q/I152L, iodide quench fluorescence; stronger effect = lower value | Q8BHY3;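 active means fluorescence-ratio B-score plate-corrected deviation score at least 3 library SD below zero, with starting fluorescence score within 5 deviations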;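 further: channel opened by trigger with iodide after compound preincubation; score built on the fluorescence ratio of max minus min over baseline; more negative score means more quench and so TMEM16A activation or potentiation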
CRFBP-R2 agonist: CRF-BP/CRF-R2 complex agonism. HEK293 CRF-R2/CRF-BP, calcium dye fluorescence (FLIPR); percent of saturating CRF peptide response. activation, % at 13.2 µM. 350,000 compounds, 0.46% hits. AID 588473;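 active means activation of at least 50%, plus an integration ratio under a set limit after plate pattern correction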;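 further: plate controls were neutral control wells without compound for no effect and CRF at EC100 for full effect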
NR3A LBD binder: modulators (binders) of human NR3A ligand-binding domain | 340,000 compounds, 2.5% hits | Tm shift relative to glycine control, % at 25 µM | NR3A LBD differential scanning fluorimetry, Tm shift; 0% = protein alone, 100% = glycine-bound protein | AID 1259313;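 active means melting temperature shift of at least 10% of the positive control shift, at one fixed dose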
The depositor's hits bear a star; i = inactive; x = not tested or not shown. In the library only some 5.1% were active in any assay of this set; here they are far more common.

SMILES | TMEM16A inh | CRFBP-R2 block | MPTP inh | ANO1 activ | CRFBP-R2 agonist | NR3A LBD binder
COc1ccc(C2=Nc3ccccc3C2(O)CCN2C(=O)c3ccccc3C2=O)cc1 (stereo not drawn) | x | 67.2* | 3.4 | x | 31.0 | -1.7
O=c1ccc2cc(S(=O)(=O)N3CCN(c4ccccc4)CC3)ccc2[nH]1 | i | -1.4 | 0.9 | i | 0.0 | -1.4
COCCN(C(=O)CSc1nnc(-c2ccncc2)n1C)c1c(N)n(CC(C)C)c(=O)[nH]c1=O | x | 19.0 | -0.5 | i | 6.1 | 0.8
C#CCN(C(=O)C1CCC(=O)N(CCc2cccc(F)c2)C1)C1CCCCC1 (stereo not drawn) | x | -13.7 | -1.5 | x | -0.8 | x
O=C(Cc1cccc(NC(=O)C2CCCN(C(=O)C3CC3)C2)c1)Nc1ccc(C(=O)N2CCOCC2)cc1 (stereo not drawn) | x | 2.1 | 0.3 | x | 0.3 | 0.9
Cc1ccc(S(=O)(=O)/N=C(/Nc2ccc(O)c(C(=O)O)c2)c2ccccc2)cc1 | x | 8.0 | -0.9 | i | -0.8 | 1.4
COc1ccc(CS(=O)(=O)c2ncn[nH]2)cc1 | i | -2.8 | -0.2 | i | -0.2 | 0.6
COc1ccc(Cn2c(O)c(C=Nc3ccc(O)cc3)c3ccccc3c2=O)cc1 | i | -1.4 | 4.2 | i | 3.1 | 23.3*
CC(C)C(NS(=O)(=O)c1ccccc1)C(=O)N1CCCC1 (stereo not drawn) | i | 11.8 | 1.1 | i | 1.0 | 1.4
CC(C)(C)S(=O)N1Cc2cc(CO)cc(-c3ccccc3)c2[C@@H]1CCO (stereo partly drawn) | x | 1.8 | 0.0 | x | 0.6 | -3.4
O=C(c1cc(COc2ccc(F)cc2Cl)on1)N1CCCCCC1 | i | 6.7 | -0.6 | i | -0.4 | 14.5*
CC#CCOCC1CNC(=O)O1 (stereo not drawn) | x | -1.3 | -1.8 | x | 2.3 | x
Cc1ccc(S(=O)(=O)CC2CSc3nc(N)cc(=O)n32)cc1 (stereo not drawn) | i | -11.9 | 1.2 | i | 2.6 | 0.2
Cc1nn(CC(=O)Nc2ccc3nc4n(c(=O)c3c2)CCCC4)c(C)c1[N+](=O)[O-] | i | 6.4 | -1.3 | i | -0.8 | 0.7
COc1cccc(C(C(=O)NC2CCCC2)N2CCN(c3cc(C)ccc3C)CC2)c1OC (stereo not drawn) | x | x | 0.4 | x | x | x
CC(C)CCNC(=S)Nc1ccccn1 | i | -22.3 | -1.2 | i | -1.7 | -1.7
Cc1cccc2c1CC(C)(C)N=C2C1=C(O)CCCC1=O | i | -11.1 | -3.4 | i | 0.4 | 14.0*
COc1ccc(Nc2nc3ccccc3nc2NS(=O)(=O)c2cccs2)c(OC)c1 | i | -9.8 | 36.9 | i | 1.4 | -3.9
CSc1ncnc2c1ncn2CCCNCc1ccc2c(c1)OCO2 | x | 4.8 | -0.5 | x | 2.0 | x
CSC1=NC2(CC(c3ccccc3)Oc3cc(O)ccc32)CC(C)(C)N1 (stereo not drawn) | i | -32.4 | 3.5 | i | -0.3 | 10.8*
CCN1CCC(O)(/C=C/c2ccc(C(C)C)cc2)C(C(=O)/C=C/c2ccc(C(C)C)cc2)C1 (stereo not drawn) | x | -42.1 | 35.1 | i | 3.1 | 24.1*
COCC(=O)Nc1ncc(S(=O)(=O)c2ccc([N+](=O)[O-])cc2)s1 | i | 10.2 | -1.1 | i | -1.2 | 0.5
N#Cc1cccc(NC(=O)CC2CCCCC2)c1 | i | -6.5 | 6.8 | i | 0.7 | 12.2*
O=C(NNC(=S)Nc1ccc(Cl)cc1Cl)c1cccnc1 | x | 8.8 | 5.7 | i | 0.6 | 0.1
CCCCOc1ccc(S(=O)(=O)Nc2cc(OC)ccc2OC)cc1 | 25* | 6.5 | 12.6 | i | 0.7 | -12.8
SMILES | TMEM16A inh | CRFBP-R2 block | MPTP inh | ANO1 activ | CRFBP-R2 agonist | NR3A LBD binder
Cc1nn(Cc2ccc(Cl)cc2)c(C)c1NC(=O)c1ccc([N+](=O)[O-])cc1 | i | 55.9* | 0.6 | i | -0.7 | 0.8
COc1cccc(-c2cc(C(=O)O)c3cc4ccccc4cc3n2)c1OC | x | -6.9 | 0.5 | x | 0.9 | x
CCOC(=O)c1cccc(N2C(=O)Nc3ccccc3N2O)c1 | i | 18.3 | 0.4 | i | -2.0 | 18.0*
Cc1cccc(-n2c(C)cc(C=C3C(=O)c4ccccc4C3=O)c2C)c1 | i | -12.9 | 3.0 | i | 51.2* | 2.9
COc1cc(N/C=C(\C(C)=O)c2ccccc2)cc(OC)c1 | i | x | 4.0 | -5.41* | x | x
CCO[C@@H]1OC(C(N)=O)=C[C@H](C(C)(C)C)[C@H]1CCCO | i | 108.6* | -0.7 | i | 0.8 | 0.1
CC(=O)Nc1ccc(S(=O)(=O)Nc2nc3ccccc3nc2Nc2ccc(O)cc2)cc1 | i | 28.4 | 1.2 | i | 0.5 | 17.1*
COc1ccc(OC)c(NS(=O)(=O)c2ccc(Cl)nc2)c1 | i | -51.5 | 0.1 | i | -1.3 | -13.9
CS(=O)(=O)N1CCN(C(=O)Cc2ccc(Br)cc2)CC1 | i | 8.1 | 1.0 | i | -0.3 | -0.9
CCN(CC)c1ccc(C(=O)NNC(=O)C2CCN(c3ncnc4sc(C)c(C)c34)CC2)cc1 | x | -3.6 | 1.1 | x | 0.0 | x
Cc1ccc(OCC(=O)NCCNC(=O)c2ccc(C)nc2)cc1 | i | -3.6 | 1.1 | i | 2.0 | 1.0
CCN(C(=O)c1cc(S(=O)(=O)N2CCOCC2)cn1C)c1cccc(C)c1 | 100* | -7.8 | -0.5 | i | -1.3 | -1.6
Cc1ccc(OCc2cc(C(=O)N3CCCCCCC3)no2)cc1C | i | 18.9 | 0.0 | i | 0.3 | 2.3
CCOC(=O)/C(=C\c1cn(C)c2ccccc12)[N+](=O)[O-] | i | -10.4 | -0.1 | i | 0.0 | 33.6*
Cc1cccc(C)c1NC(=O)COC(=O)c1cc(S(=O)(=O)Nc2ccc(Cl)cc2)ccc1O | x | -8.1 | 0.5 | i | 2.0 | 7.5
N#CCCN(Cc1cccnc1)S(=O)(=O)c1ccc(S(=O)(=O)NC2CCCCC2)cc1 | i | 2.9 | 0.7 | i | -0.8 | 13.7*
O=C(Nc1cccnc1)Nc1ccccn1 | i | -10.2 | -0.2 | -6.4* | -0.7 | 0.3
COc1ccc(/C=N/Nc2ccccn2)cc1OC | i | -3.5 | 0.7 | i | -0.4 | 2.9
CCOC(=O)c1sc(-c2ccc(C(F)(F)F)cc2)nc1O | i | 53.5* | -0.8 | i | 57.9* | -1.2
O=c1c2[nH]c3ccc(Br)cc3c2ncn1CCCn1ccnc1 | i | 9.4 | -5.7 | i | 6.8 | 16.3*
Cc1nc(-c2ccc(NC(=O)c3ccc(Br)o3)cc2)cs1 | i | -9.4 | 3.4 | i | 20.1 | 19.6*
